Rows were chosen to be rich in hits. Some 4.1% of all compounds tested hit in one or more screens of this group.
DAX1 inh-1 – inhibits human nuclear receptor DAX1. inhibition, % at 6.75 µM. hit rate 0.99% among 340,000. P51843. HEK293 Gal4-DAX1 luciferase reporter, luminescence;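 active means inhibition above the mean over all tested compounds plus 3 SD, cut at about 4.2% in these data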;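 further: 0% = DAX1-transfected cells with DMSO and 100% = empty-vector control cells with DMSO; inhibition shows as a rise in luminescence from relieved DAX1 repression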
Target sequence (P51843 207-470 limits assumed): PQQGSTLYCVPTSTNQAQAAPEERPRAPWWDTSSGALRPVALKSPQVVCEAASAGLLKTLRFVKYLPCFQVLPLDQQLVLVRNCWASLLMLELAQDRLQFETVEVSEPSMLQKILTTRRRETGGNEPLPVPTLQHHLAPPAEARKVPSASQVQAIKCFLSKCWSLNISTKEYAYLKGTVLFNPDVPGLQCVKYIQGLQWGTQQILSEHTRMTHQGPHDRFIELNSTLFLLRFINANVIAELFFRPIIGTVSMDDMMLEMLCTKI
PolyA inh – yeast polyadenylation inhibition | S. cerevisiae SKY197-pL101 polyadenylation reporter, beta-gal luminescence; efflux-impaired pdr1/pdr3 knockout yeast; score 100 = 6 SD above DMSO | activity score, % at 12 µM | hit rate 0.02% among 300,000 | AID 1875;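 active means lowest replicate activity score at least 50, where 100 means six control SD above control mean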;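 further: yeast exposed to compound for 9 h at 30 °C; higher score means more reporter readthrough which indicates perturbed polyadenylation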
hgDAF-12 ag – activates the H. glycines DAF-12 receptor ligand-binding domain; hit rate 1.8% among 370,000; activation, % at 6.8 µM; HEK293 GAL4-hgDAF12 UAS-luciferase reporter, agonist luminescence; normalized to butyrate control; AID 687014;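 active means activation above a cutoff set at the mean of all screened compounds plus 3 SD, cut at about 10% in these data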;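 further: 0% = DMSO wells and 100% = sodium butyrate wells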
DAX1 inh-2 – DAX1 (NR0B1) inhibition, primary screen | hit rate 1.1% among 370,000 | HEK293T StAR-luciferase reporter, SF-1/DAX-1 repression relief | AID 652010 | inhibition, % at 6.8 µM;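 active means inhibition above the mean over all tested compounds plus 3 SD, cut at about 3.6% in these data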;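 further: 0% = DAX-1 cells with DMSO and 100% = cells lacking DAX-1 with DMSO; higher inhibition means more luminescence from relief of DAX-1 repression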
ssDAF-12 act – S. stercoralis DAF-12 activation, primary screen; activation, % at 6.8 µM; HEK293 ssDAF-12/GRIP1 lit1-tk-luc reporter, luminescence; % of 3 µM dafachronic acid response; hit rate 1% among 370,000;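 active means activation above the mean over all tested compounds plus 3 SD, cut at about 0.9% in these data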;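 further: 0% = DMSO-only wells and 100% = 3 µM delta7-dafachronic acid wells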
hcDAF-12 act – activators of H. contortus DAF-12 nuclear receptor; AID 652067; activation, % at 6.8 µM; HEK293 hcDAF-12 lit1-tk-luc reporter, luminescence; 0% DMSO, 100% Δ7-dafachronic acid; hit rate 1.4% among 370,000;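 active means activation above the mean of all tested compounds plus 3 SD, cut at about 5.5% in these data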;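 further: 100% = response to 3 µM Δ7-dafachronic acid high control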
Active calls of the source: *; . = no result shown; ! = a repeat was not active.

SMILES	DAX1 inh-1	PolyA inh	hgDAF-12 ag	DAX1 inh-2	ssDAF-12 act	hcDAF-12 act
Cc1onc(NC(=O)c2ccc(Cl)cc2Cl)c1Br	-1	-11	11*	2	-1	1
COc1ccc(-c2nc(CSCC(=O)N3CCN(C)CC3)c(C)o2)cc1OC	6.1*	7	-3	0	-1	-1
Cc1ccc(C(=O)Nc2nc(=O)[nH]s2)cc1	4.4*!	8	1	0	-1	0
CC(=C/c1ccccc1)/C=N/n1c(C)n[nH]c1=S	4.7*	-12	2	0	-1	-1
Cc1ccsc1/C=N/n1c(-c2ccccn2)n[nH]c1=S	-1	10	0	0	-1	5.7*
Nc1cc(N)nc(SCc2cc([N+](=O)[O-])cc3c2OCOC3)n1	0	7	-5	0	-2	-3
C[C@@H]1ON(C)[C@H]2C[C@H]3c4[nH]c5ccccc5c4CCN3C[C@@H]12	3	.	-1	0	1.4*	3
COc1ccc(OC)c(C(=O)Nc2ccc3[nH]ccc3c2)c1	1	-11	12*	2	0	4
COCCn1c(SCC(=O)N2CC(C)OC(C)C2)nc2c([nH]c3ccccc32)c1=O (stereo not drawn)	0	-1	4	1	0	5.9*
O=C1OCC(CO)(CO)N=C1NNc1ccccc1[N+](=O)[O-]	5.2*	-11	3	0	-1	3
CN1C(=O)c2cc(NS(=O)(=O)c3ccc(F)cc3)ccc2OC[C@H]2O[C@@H](CC(=O)NCC(F)(F)F)CC[C@@H]21	.	.	-3	-1	-1	-1
CSc1ccccc1NC(=O)COc1ccccc1C	1	-9	5	2	1.5*	2
C[C@H]1[C@@H](N)CC[C@@]23CCCN2C(=O)CCC[C@@H]13	.	.	3	.	-1	2
O=C1CC(c2ccccc2)=NO1	1	.	-1	0	-1	1
CCCCOc1ccc2c(c1)C(=O)c1cc(O)ccc1-2	1	-18	11*	2	-1	1
CCS(=O)(=O)N1CCc2nc(-c3ccccc3)sc2C1	4.9*	14	12*	2	0	3
CC[N+](CC)(CC)CC(=O)Nc1ccc(SC(F)F)cc1	2	14	-2	0	-1	-1
c1ccc(-c2cnc(-c3ccccc3)nc2)cc1	2	-14	11*	2	1	5
O=C(CSc1nnc(SCc2ccccc2Cl)s1)N/N=C/c1c[nH]c2ccccc12	-1	1	0	0	0	6.4*
CCOC(=O)c1c(CC(C)C)csc1/N=C/C1C(=O)CC(C)(C)CC1=O	5.5*	8	-2	0	-1	-2
Cc1ccc(S(=O)(=O)c2nc(-c3ccccc3)oc2NCCCN2CCOCC2)cc1	1	17	11*	0	-1	-1
Cc1nc(C(=O)NCC(=O)c2ccc(Cl)cc2)c(C(F)(F)F)o1	0	4	-1	0	1.6*	-1
CN1CCN(CC(=O)Nc2nc(-c3c[nH]c4ccccc34)cs2)CC1	1	-12	4	2	0	2
CC1=NN(C(N)=S)C(=O)C1N=Nc1ccc(Cl)cc1 (stereo not drawn)	3	-14	11*	1	0	5
O=C(CNC(=S)N(CCCN1CCOCC1)Cc1cccs1)NCc1ccccc1	0	-11	-2	0	-1	-1
SMILES	DAX1 inh-1	PolyA inh	hgDAF-12 ag	DAX1 inh-2	ssDAF-12 act	hcDAF-12 act
O=C(CCl)Oc1ccc2occ(C(=O)c3cccs3)c2c1	2	-7	7	1	-1	0
Cc1cnc(C)c(Nc2nc(C(N)Cc3ccc(Cl)cc3)cs2)n1 (stereo not drawn)	.	.	-1	0	0	1
Nc1[nH]c2cc(C(F)(F)F)ccc2c1C(=O)N1CCN(CCc2ccccc2)CC1	.	.	0	0	1	4
CCOC(=O)c1oc2ccc(CNC3CCCCC3)c(Cl)c2c1C	0	11	1	1	-1	-1
O=C(COC(=O)c1ccncc1)c1ccc(Br)cc1	4.6*	5	-2	1	-1	1
COc1cccc(NC(=O)Nc2nc(SC)ns2)c1	7.2*	-16	12*	2	0	4
CCc1ccc(C(=O)/C=C/Nc2ccc(S(=O)(=O)Nc3onc(C)c3C)cc2)cc1	0	-13	11*	1	0	2
OC1=C(O)c2nc3cc(F)ccc3nc21	.	2	4	0	-1	5
COc1ccc(/C=N/NC(=O)OC(C)(C)C)cc1OC	2	0	1	0	-1	3
COc1ccc(NC(=O)CSCC(=O)NCc2ccco2)cc1	3	10	-2	4.3*	-1	-1
O=C(NNc1nc2c(F)cc(F)cc2s1)C1=COCCO1	5.6*	22	6	0	-1	0
Brc1ccc2nc(-c3ccco3)c(Cc3ccsc3)n2c1	.	.	1	-1	1.0*	2
CCCCCCn1c(COc2ccccc2F)nnc1SCC(=O)c1c(N)n(C)c(=O)n(C)c1=O	.	-14	0	1	1.2*	-1
O=C(Nc1ccc(Cl)cc1)Nc1cnccn1	4	-27	7	0	-2	-1
N/C(=N\OC(=O)COc1cc(Cl)c(Cl)cc1Cl)c1ccncc1	.	1	2	0	-1	1
Cc1ccc(CNC(=O)c2cc3c(=O)n(C)c4ccccc4c3n2C)cc1	5.6*	27	0	0	-1	1
CCOc1ccccc1N(C(=O)Nc1ccc(Cl)cc1)C1=NCCS1	-1	.	2	1	-1	5
CCN(CC)CC(O)CN1C(=O)NC(C)(C)C1=O (stereo not drawn)	4.3*	4	1	-1	-1	-2
O=C(Nc1ccc(F)cc1)c1cccc2c1C(=O)N(CC1CCCO1)C2 (stereo not drawn)	4.2*	-12	1	2	-1	-4
Cc1cc2nc(-c3ccccc3O)[nH]c2cc1C	2	.	12*	4.1*	1	5.8*
Cc1ccccc1CN1CCCCC(NC(=O)C2CCCC2)C1=O (stereo not drawn)	.	.	1	-2	-1	-4
Nc1cc2ccccc2oc1=O	0	-19	1	0	0	3
Cc1cccn2c(=O)c3cc(C(=O)NCCCOC(C)C)sc3nc12	2	-1	-1	0	-1	1

High-throughput results deposited in PubChem by several laboratories.
